Screening results from PubChem BioAssay.
a7 integrin act – integrin-mediated muscular dystrophy alleviation activation | Potency, µM (titrated, usually from 38.3 µM), without a hit: at the highest dose activation, most hits filed as activators | alpha7betagal myoblasts, beta-gal FDG fluorescence, 48 h | hit rate 0.064% among 350,000 | AID 624291;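 also: 100% = response of the positive control SU9516; nearly all actives have a fitted effect of over 60% in size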
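alpha7betagal+/- myoblasts (passage 13, 250/well) treated 48 h at 37C with compounds at 1:260 dilution of DMSO stock. Lysed, then beta-galactosidase activity read as FDG fluorescence (ex 480/em 540) after 30 min, with pre-read for autofluorescence.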
uPA generation – cell surface uPA generation inhibition; cell surface uPA generation assay, qHTS; Potency, µM (highest dose often 38.3 µM), without a hit: top-dose activity change, negative = inhibition, actives largely listed as inhibitors; hit rate 0.31% among 330,000; active = well fitted inhibition curve with a large enough effect; inconclusive = small, poorly fitted or top-dose-only effect; inactive = no such curve, though single readings can be large or run the other way; tested in mouse RAW 264.7 cells; also: % is scaled to controls: 0 for no effect and ±100 for the full control effect; nearly all actives have a fitted effect of over 55% in size
RORgamma inh – inhibitors of mouse ROR gamma transcriptional activity | P51450 | hit rate 5.4% among 310,000 | Potency, µM (top dose mostly 53.6 µM), without a hit: top-dose activity change, negative = inhibition, actives largely listed as inhibitors | AID 2551 | Drosophila S2 Gal4-RORgamma UAS-luciferase reporter, 20 h; also: % is scaled to controls: 0 for no effect and ±100 for the full control effect; nearly all actives have a fitted effect of over 60% in size
Target sequence (P51450 whole entry, looked up, the tested form may be a part): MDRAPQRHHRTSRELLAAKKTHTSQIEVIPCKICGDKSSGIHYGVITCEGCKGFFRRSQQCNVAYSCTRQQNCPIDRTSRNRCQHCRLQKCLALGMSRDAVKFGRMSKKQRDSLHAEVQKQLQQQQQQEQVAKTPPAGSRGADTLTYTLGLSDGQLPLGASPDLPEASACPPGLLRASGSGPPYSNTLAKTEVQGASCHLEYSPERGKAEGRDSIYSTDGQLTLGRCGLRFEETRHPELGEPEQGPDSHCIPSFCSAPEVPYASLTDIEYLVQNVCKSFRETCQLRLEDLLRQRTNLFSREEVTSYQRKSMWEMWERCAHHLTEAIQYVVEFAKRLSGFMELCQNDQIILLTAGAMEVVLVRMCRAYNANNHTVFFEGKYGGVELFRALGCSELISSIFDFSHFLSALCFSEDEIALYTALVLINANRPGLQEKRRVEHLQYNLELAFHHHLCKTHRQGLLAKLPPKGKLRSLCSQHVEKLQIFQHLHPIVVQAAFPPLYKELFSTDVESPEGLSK
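Schneider cells (Drosophila), stable Gal4 DBD–ROR gamma + UAS-luc; 1 hr cmpd preincubation; Cu2+ induction 700 uM final; 20 hr ambient; luminescence.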
VP16 counter – counter-screen for ROR gamma inhibitors: Gal4-VP16 reporter; Drosophila S2 Gal4-VP16 UAS-luciferase, luminescence, 20 h; Potency, µM (doses to about 53.6 µM), for the others: top-dose activity, negative = inhibition, actives largely listed as inhibitors; hit rate 3.5% among 310,000; AID 2546;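 also: Gal4-VP16 expression switched on by copper sulfate through the metallothionein promoter; % is scaled to controls: 0 for no effect and ±100 for the full control effect; nearly all actives have a fitted effect of over 50% in size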
Mito fusion yeast – mitochondrial division inhibition or fusion activation | Potency, µM (titrated, usually from 46.1 µM), for the others: top-dose growth rescue (activation), usual class: activators | AID 485298 | hit rate 0.23% among 320,000 | S. cerevisiae fusion-defective mutant growth rescue, CellTiterGlo 48 h; also: % of control where 0% means no effect; nearly all actives have a fitted effect of over 45% in size
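Yeast fusion mutant, YPEG (non-fermentable carbon), compound, 48 h at 37C non-permissive; CellTiterGlo added, 10 min RT, luminescence read. Rescued growth = division inhibition.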
BCR signal inh – chronic active BCR signaling inhibition. ABC-DLBCL IkBa-CBG/CBR reporter, luminescence ratio, 4 h. Potency, µM (top dose mostly 46.1 µM), without a hit: top-dose activity change, negative = inhibition, usual class: inhibitors. AID 493014. hit rate 0.05% among 340,000; active = well fitted inhibition curve with a large enough effect in the signal ratio, with a control signal flat, not every such curve was filed as active; inconclusive = small, poorly fitted or top-dose-only effect, or effect the other way, or a change in a side signal; the % refers to the signal ratio;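 also: plate controls were basal doxycycline-induced cells for no effect and cells given 10 µM MG132 for full effect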
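TMD8 ABC-DLBCL cells carrying doxycycline-inducible green luciferase fused to IkappaBalpha plus unfused red luciferase were exposed to compounds (up to 46 uM) for 4 hrs at 37C. Activity came from the overlap-corrected green/red luminescence ratio.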
Active calls of the source: *; ? = inconclusive; . = not tested or not shown; [ ] = remark or other dose. In the library only some 5.5% were active in any assay of this set; here they are far more common. Unless noted, calls follow the shape of the dose curve; as a rule, active = well fitted curve in the direction sought with a large enough effect; inconclusive = small, poorly fitted or top-dose-only effect, or another doubt; inactive = no such curve, though single readings can be large; an effect the other way counts as inactive or inconclusive. Potency is read from the fitted curve at half-maximal effect.

SMILES | a7 integrin act | uPA generation | RORgamma inh | VP16 counter | Mito fusion yeast | BCR signal inh
CC1=NN(C(=O)c2csc(C)c2C)C(O)(C(F)(F)F)C1 (stereo unspecified) | -4% | 3% | 5.6µM* | 4.5µM* | 4% | ?
CCOC(=O)C(=CN=C(N)Nc1nc2ccccc2o1)C(=O)OCC | -1% | 0% | 7.1µM* | ? | 5% | ?
CCOc1ccccc1NC(=O)C(=O)CC(=O)c1cccc(OC)c1 | ? | 1% | 3.5µM* | 7.9µM* | 13% | 1%
COc1ccc2c(=O)c(Oc3ccc(C(=O)O)cc3)c(C(F)(F)F)oc2c1 | 13% | 1% | ? | 13µM* | 1% | ?
COC(=O)C/C=C\[C@@H](C)[C@@H](/C=N\O[C@@H]1O[C@H](COC(C)=O)[C@H](OC(C)=O)[C@H](OC(C)=O)[C@H]1OC(C)=O)OC | . | . | -5%[10 µM] | -5%[10 µM] | . | .
Cc1ccc(OCc2ccc(C(=O)O)o2)cc1C | 7% | 13% | ? | -29% | 19% | ?
CS(=O)(=O)c1ccc2nc(NC(=O)CCS(=O)(=O)c3ccccc3)sc2c1 | -65% | -15% | 18µM* | ? | 14% | -17%
Cc1ccc(/C=N\NC(=O)c2cc([N+](=O)[O-])cc([N+](=O)[O-])c2)o1 | 12% | 7% | 2.5µM* | ? | -5% | -1%
CN(/N=C/c1cc(Br)cc(Br)c1O)c1cccc(C(F)(F)F)n1 | -28% | 7% | -41% | ? | -5% | ?
O=C(Nc1ccn(CCCNCc2cccc3ccccc23)c(=O)n1)OCc1ccccc1 | -5% | . | . | . | . | .
CN1C2CCC1/C(=C/c1cccn1C)C(=O)/C2=C\c1cccn1C | -208% | 1% | 5% | -13% | 4% | -16%
CC1CC(C)(C)NC(=S)N1CCCC(=O)Nc1ccc2c(c1)OCCO2 (stereo unspecified) | -1% | 1% | 28% | -12% | 9% | ?
Cc1ccc(C2(COC(=O)C(C)C)CO2)c(OC(=O)C(C)C)c1 (stereo unspecified) | -11% | 7% | -7% | 8.9µM* | -13% | ?
O=c1c2cc(Br)ccc2nc2n1CCCCC2 | -4% | -2% | 25% | -1% | 2% | 1%
COC(=O)CSc1nc(C)cc(Oc2ccccc2)n1 | -12% | -4% | 10% | 0% | 2% | ?
Cc1ccc(C(C)C)c(OC/C(O)=C(\C#N)c2nc3ccccc3[nH]2)c1 | 9% | 3% | 2.2µM* | ? | 3% | -10%
COCCN(C(=S)Nc1c(C)cc(C)cc1C)C(C)c1cccnc1 (stereo unspecified) | -14% | 3% | ? | -5% | -1% | 1%
O=C(O)c1ccc(-n2c(-c3ccc(Br)cc3)n[nH]c2=S)cc1 | -1% | 1% | 2% | 2% | -1% | ?
COc1cc(/C=N/NC(=O)c2[nH]nc3c2CCc2ccccc2-3)ccc1O | -17% | ? | 6% | -23% | 1% | 21µM*
FC(F)Oc1ccc(NC(=S)NCc2nc3ccccc3[nH]2)cc1 | -3% | -2% | -43% | -21% | -1% | 5%
COc1ccccc1CNc1cc(C)ccc1C | 0% | 13% | -6% | -3% | 6% | 0%
Cc1cccc(CNc2nc(-c3ccc(C(=O)N(C)C)cc3)nc3ccccc23)c1 | . | . | ? | -1% | . | .
CCN1CCN(c2ccc(NC(=O)c3ccccc3F)cc2Cl)CC1 | -29% | -4% | 4% | 17%[10 µM] | -25% | -1%
CCNc1nc(NCC)nc(N/N=C(\C)c2ccc(OC)cc2)n1 | 12% | -10% | 7.1µM* | ? | 2% | ?
Oc1cc(-n2cccn2)c(O)cc1-n1cccn1 | -57% | -9% | ? | 13µM* | -10% | ?
SMILES | a7 integrin act | uPA generation | RORgamma inh | VP16 counter | Mito fusion yeast | BCR signal inh
Fc1ccccc1-n1c(-c2ccc3ccccc3n2)n[nH]c1=S | 6% | 1% | 1.4µM* | ? | 3% | ?
O=C(O)CCC/C=C\C[C@@H]1CO[C@H](C(F)(F)F)O[C@@H]1c1ccccc1O | . | . | -7% | 5% | . | .
O=[N+]([O-])c1ccc(Sc2cccc[n+]2[O-])c2nonc12 | -93% | ? | 1µM* | 1µM* | -29% | ?
CCCN(CCC)CC(O)CN(c1ccccc1)S(=O)(=O)c1ccc(C)cc1 (stereo unspecified) | 0% | -2% | -4% | -1% | -1% | -14%
O=S(=O)(CCC(F)=C(F)F)c1nnnn1C1CCCCC1 | . | . | -25% | 7% | . | .
COc1ccc(NC(=S)NN2CCOCC2)cc1OC | 3% | -2% | -27% | 1% | -7% | 10%
COc1ccc(S(=O)(=O)N2CCCCCC2)cc1C(=O)N1CCCCC1 | ? | 8% | 1.4µM* | ? | -4% | ?
Cc1c(Cl)cccc1NC(=S)NCCc1ccccn1 | -41% | 0% | 2.5µM* | 8.9µM* | -1% | -7%
Cc1ccc2c(C)cc(=S)[nH]c2c1 | -17% | -2% | 4µM* | ? | -3% | 1%
O=C(O)CSc1ncnc2c1oc1ccccc12 | -1% | -2% | 6% | -8% | 1% | ?
Cc1ccc2c(c1)COc1c3ccc(C(=O)N4CCOCC4)cc3nn1-2 | 0% | ? | -24% | 3% | -2% | -1%
CNC(=S)N1N=C(c2cccs2)CC1c1ccc(OC)cc1 (stereo unspecified) | ? | -4% | 20µM* | -9% | -7% | -1%
CCOC(=O)N1CCN(C(=O)c2c(-c3ccccc3Cl)noc2C)CC1 | 10% | 2% | 17% | 1% | 1% | 4%
O=C(Nc1nnc(-c2ccco2)o1)C1CC1 | 18% | -6% | 10µM* | ? | 1% | 7%
COc1ccc(NC(=O)N2CCC3(CC2)CCN(C(=O)c2cccn2C)CC3)cc1 | . | . | 2% | 0% | . | .
O=C(NCc1ccccc1OC(F)(F)F)C1CCC(=O)N(CCCN2CCOCC2)C1 (stereo unspecified) | 0% | . | . | . | . | .
C=CCNC(=S)NNC(=O)CSc1nc2ccccc2s1 | 1% | 9% | 7.1µM* | ? | 7% | -3%
CS(=O)(=O)c1ccc(C(=O)OC2CCOC2=O)cc1[N+](=O)[O-] (stereo unspecified) | -40% | -12% | 4.5µM* | ? | -5% | ?
O=C(Cl)COCc1ccccc1 | . | . | -14% | -1% | . | .
